Bioassay records as filed in PubChem BioAssay.
LAP4-GFP MLPCN – yeast TOR pathway LAP4-GFP modulation. S. cerevisiae LAP4-GFP multiplex, flow cytometry GFP, 3 h; median GFP as percent of DMSO wells. GFP response vs DMSO, % at 10 µM. hit rate 0.34% among 320,000;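 active = GFP response vs DMSO above a set limit, about the screen mean plus 3 SD, cut at about 150% in these data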
RPL19A-GFP yeast – modulators of TOR pathway RPL19A-GFP in S. cerevisiae; S. cerevisiae RPL19A-GFP strain, flow cytometry, 3 h; active compounds read low; percent response vs DMSO, % at 10 µM; hit rate 0.3% among 330,000;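 active = percent response vs DMSO below 50%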;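 note: median channel GFP fluorescence of the barcoded RPL19A-GFP strain; ratio of sample median GFP to plate DMSO average so 100% = DMSO; lower means less RPL19A-GFP as with rapamycin TOR inhibition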
CIT2 TOR yeast – alters CIT2-GFP fluorescence in TOR pathway yeast screen; AID 2029; S. cerevisiae CIT2-GFP strain, flow cytometry, 3 h; 100 means same as DMSO wells; GFP response vs DMSO, % at 10 µM; hit rate 0.065% among 320,000;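 active = GFP response relative to DMSO above a set limit, near the screen mean plus 3 SD, cut at about 150% in these data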;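 note: ratio of well median GFP fluorescence to mean of DMSO wells on the plate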
AGP1 TOR yeast – yeast TOR pathway AGP1-GFP modulation; hit rate 0.02% among 320,000; S. cerevisiae AGP1-GFP multiplex flow cytometry, 3 h; GFP as percent of DMSO wells; GFP response vs DMSO, % at 10 µM;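 active = GFP response relative to DMSO above a set limit, near screen average plus 3 SD, cut at about 150% in these data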;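 note: median GFP channel fluorescence of the gated AGP1 strain per well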
MEP2 TOR yeast – yeast TOR pathway MEP2-GFP modulation | hit rate 0.51% among 330,000 | AID 2016 | S. cerevisiae MEP2-GFP strain, flow cytometry GFP, 3 h; 100% = DMSO control level | GFP response vs DMSO, % at 10 µM;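 active = GFP response versus DMSO above a set limit, roughly screen mean plus 3 SD, cut at about 180% in these data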;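 note: median GFP fluorescence of the barcode-gated MEP2-GFP cells per well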
LAP4 cherry2 – reconfirmed LAP4-GFP TOR pathway modulator in yeast; shares compounds with LAP4-GFP MLPCN; S. cerevisiae LAP4-GFP strain, flow cytometry GFP, 3 h; GFP response vs DMSO, % at 10 µM; hit rate 20% among 590; AID 2621;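 active = GFP signal as percent of the solvent control above about 150%, meaning raised reporter expression, limit read from the data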;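 note: ratio of well median GFP fluorescence to plate DMSO mean so 100% = DMSO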
MEP2 cherry2 – reconfirmed MEP2-GFP TOR pathway modulator in yeast; S. cerevisiae MEP2-GFP strain, flow cytometry GFP, 3 h; shares compounds with LAP4-GFP MLPCN; GFP response vs DMSO, % at 10 µM; AID 2622; hit rate 10% among 590;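 active = GFP signal above 150% of the solvent control wells, that is a rise of more than half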;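 note: median channel GFP fluorescence of all gated yeast cells per well; ratio of median GFP to plate DMSO average so 100% = DMSO level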
RPL19A GFP CP2 – reconfirmed modulator of RPL19A-GFP TOR reporter in yeast. shares compounds with LAP4-GFP MLPCN. S. cerevisiae RPL19A-GFP strain, flow cytometry GFP, 3 h; active compounds read low; 100% means same as DMSO wells. GFP response vs DMSO, % at 10 µM. hit rate 3% among 590;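 active = under 65% GFP response relative to DMSO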;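 note: median GFP channel fluorescence per well over the all cells gate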
CIT2 GFP CP2 – reconfirmed modulator of CIT2-GFP TOR reporter in yeast; shares compounds with LAP4-GFP MLPCN; S. cerevisiae CIT2-GFP strain, flow cytometry GFP, 3 h; DMSO control wells read 100%; GFP response vs DMSO, % at 10 µM; hit rate 8% among 590;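 active = GFP response vs DMSO above about 150%, limit read from the data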;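 note: median green fluorescence per well over all gated yeast cells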
AGP1 GFP CP2 – reconfirmed modulator of AGP1-GFP TOR reporter in yeast | shares compounds with LAP4-GFP MLPCN | 590 tested, under 10 active | AID 2643 | S. cerevisiae AGP1-GFP strain, flow cytometry GFP, 3 h | percent response vs DMSO, % at 10 µM;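 active = over 150 percent of DMSO response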;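 note: median GFP channel fluorescence over all cells without mother daughter split; sample median GFP divided by mean DMSO control so 100% equals DMSO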
Yeast autofluor – yeast s288c autofluorescence artifact, counter-screen; 610 tested, under 10 active; S. cerevisiae s288c, 520 nm autofluorescence, flow cytometry, 3 h; active compounds read high; zero means same as solvent-only cells; fluorescence change (kMESF span) at 33 µM; shares compounds with LAP4-GFP MLPCN;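 active = fluorescence span over the dose series, or activity score, above about 33, limit read from the data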
Yeast autofl DR – counter-screen for autofluorescence of TOR hits in yeast s288c; shares compounds with LAP4-GFP MLPCN; S. cerevisiae s288c parental, compound autofluorescence, flow cytometry, 3 h; fluorescence change (span) at 33 µM; 110 tested, under 10 active; AID 488829;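 active = fluorescence change span, or the activity score built from it, above 25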
TORC1 bypass – wildtype yeast growth loss with TORC1 bypass cells unaffected. growth rating (0-3) at 30 µM. shares compounds with LAP4-GFP MLPCN. 120 tested, under 10 active. S. cerevisiae BY4741 spot growth rating, 48-72 h; active compounds read low;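 active = growth rating at most 1 for wild type yeast while the TORC1 bypass strain still grows fully, rated 3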
* marks the source's active call; other numbers are inactive results. An excerpt weighted towards active compounds, which were near 0.93% of everything screened.

Results for O=c1cc(CSc2ccc(Cl)cc2)nc(-c2ccccn2)[nH]1 ?
LAP4-GFP MLPCN: 211.2*; RPL19A-GFP yeast: 82.7; CIT2 TOR yeast: 88.1; AGP1 TOR yeast: 74.1; MEP2 TOR yeast: 86.7; LAP4 cherry2: 263.5*; MEP2 cherry2: 169.4*; RPL19A GFP CP2: 85.8; CIT2 GFP CP2: 121.0; AGP1 GFP CP2: 107.0; Yeast autofluor: -0.3; Yeast autofl DR: 0.59; TORC1 bypass: 0

How did O=C(CCc1ccccc1)NNC(=S)NC(=O)c1ccccc1 do in these assays?
LAP4-GFP MLPCN: 243.4*; RPL19A-GFP yeast: 108.1; CIT2 TOR yeast: 96.9; AGP1 TOR yeast: 94.8; MEP2 TOR yeast: 121.3; Yeast autofluor: 0.81; Yeast autofl DR: 0.78; TORC1 bypass: 3

What do the screens show for `O=C(O)Cn1c(=O)c2c(c3ccccc31)CCC2`?
LAP4-GFP MLPCN: 99.9; RPL19A-GFP yeast: 94.8; CIT2 TOR yeast: 113.2; AGP1 TOR yeast: 94.5; MEP2 TOR yeast: 881.3*; LAP4 cherry2: 98.2; MEP2 cherry2: 101.3; RPL19A GFP CP2: 101.0; CIT2 GFP CP2: 107.1; AGP1 GFP CP2: 98.8

Results for O=C(Nc1cccc(-c2csc(Nc3ccccc3)n2)c1)c1ccccc1 ?
LAP4-GFP MLPCN: 153.4*; RPL19A-GFP yeast: 98.4; CIT2 TOR yeast: 90.3; AGP1 TOR yeast: 81.8; MEP2 TOR yeast: 97.9; LAP4 cherry2: 108.7; MEP2 cherry2: 103.2; RPL19A GFP CP2: 97.1; CIT2 GFP CP2: 91.6; AGP1 GFP CP2: 93.3; Yeast autofluor: 0.1

What do the screens show for `Cc1nnc(NC(=O)c2ccccc2NC(=O)c2ccccc2)s1`?
LAP4-GFP MLPCN: 107.7; RPL19A-GFP yeast: 101.3; CIT2 TOR yeast: 96.3; AGP1 TOR yeast: 104.9; MEP2 TOR yeast: 106.2

What do the screens show for `O=C(NCc1ccco1)C(=O)NCC1OCCN1C(=O)c1ccc(Cl)cc1` (stereo unspecified)?
LAP4-GFP MLPCN: 97.5; RPL19A-GFP yeast: 57.0; CIT2 TOR yeast: 97.8; AGP1 TOR yeast: 95.1; MEP2 TOR yeast: 165.2; LAP4 cherry2: 101.9; MEP2 cherry2: 104.8; RPL19A GFP CP2: 99.6; CIT2 GFP CP2: 100.7; AGP1 GFP CP2: 98.6

What do the screens show for `COc1ccc(-c2nnc(SCC(=O)c3ccc[nH]3)o2)cc1`?
LAP4-GFP MLPCN: 110.7; RPL19A-GFP yeast: 96.7; CIT2 TOR yeast: 95.5; AGP1 TOR yeast: 90.8; MEP2 TOR yeast: 102.4

How did S=c1[nH]nc(-c2ccco2)n1/N=C/c1ccc(Cl)cc1Cl do in these assays?
LAP4-GFP MLPCN: 119.7; RPL19A-GFP yeast: 101.0; CIT2 TOR yeast: 102.2; AGP1 TOR yeast: 98.7; MEP2 TOR yeast: 216.5*; LAP4 cherry2: 102.2; MEP2 cherry2: 99.6; RPL19A GFP CP2: 99.3; CIT2 GFP CP2: 98.7; AGP1 GFP CP2: 94.0

How did CCOC(=O)CS(=O)(=O)c1nc(-c2ccc(F)cc2)cc(C(F)(F)F)n1 do in these assays?
LAP4-GFP MLPCN: 172.4*; RPL19A-GFP yeast: 93.7; CIT2 TOR yeast: 80.8; AGP1 TOR yeast: 88.4; MEP2 TOR yeast: 104.3; Yeast autofluor: 0.51

What do the screens show for `Oc1c(C(c2ccccn2)N2CCCCC2)cc(Cl)c2cccnc12` (stereo unspecified)?
LAP4-GFP MLPCN: 116.2; RPL19A-GFP yeast: 99.5; CIT2 TOR yeast: 96.0; AGP1 TOR yeast: 97.8; MEP2 TOR yeast: 94.7

How did O=C(CCC(=O)N(c1cccc(F)c1)C(C(=O)NC1CCCC1)c1ccncc1)Nc1cccnc1 (stereo unspecified) do in these assays?
LAP4-GFP MLPCN: 95.1; RPL19A-GFP yeast: 99.4; CIT2 TOR yeast: 100.3; AGP1 TOR yeast: 96.2; MEP2 TOR yeast: 93.5

What do the screens show for `O=C(CN1C(=O)/C(=C/c2ccco2)SC1=S)NC1CCS(=O)(=O)C1` (stereo unspecified)?
LAP4-GFP MLPCN: 96.5; RPL19A-GFP yeast: 98.2; CIT2 TOR yeast: 105.2; AGP1 TOR yeast: 98.8; MEP2 TOR yeast: 110.6

Results for Cc1cc(C)nc(Nc2n[nH]c(COc3ccccc3)n2)n1 ?
LAP4-GFP MLPCN: 87.7; RPL19A-GFP yeast: 62.1; CIT2 TOR yeast: 101.3; AGP1 TOR yeast: 25.4; MEP2 TOR yeast: 167.0; LAP4 cherry2: 101.2; MEP2 cherry2: 106.5; RPL19A GFP CP2: 99.3; CIT2 GFP CP2: 104.3; AGP1 GFP CP2: 96.4

How did O=S(=O)(c1ccc(N2CCCC2c2nc3ccccc3s2)nc1)N1CCOCC1 (stereo unspecified) do in these assays?
LAP4-GFP MLPCN: 99.6; RPL19A-GFP yeast: 99.5; CIT2 TOR yeast: 99.8; AGP1 TOR yeast: 101.0; MEP2 TOR yeast: 102.5

What do the screens show for `O=C1C(Cl)=C(Nc2ccccc2O)C(=O)N1c1ccccc1`?
LAP4-GFP MLPCN: 114.5; RPL19A-GFP yeast: 98.3; CIT2 TOR yeast: 102.0; AGP1 TOR yeast: 104.2; MEP2 TOR yeast: 107.4; Yeast autofluor: 0.1

How did CNc1nc(N)cc(Oc2cccc(Cl)c2)n1 do in these assays?
TORC1 bypass: 3

Results for CCN(CC(=O)Nc1ccccc1C(F)(F)F)CC(=O)NC1CC1 ?
LAP4-GFP MLPCN: 91.5; RPL19A-GFP yeast: 100.4; CIT2 TOR yeast: 97.0; AGP1 TOR yeast: 96.8; MEP2 TOR yeast: 87.8

What do the screens show for `CN(C)/C=C1\C(=O)ON=C1c1ccccc1`?
LAP4-GFP MLPCN: 90.5; RPL19A-GFP yeast: 98.5; CIT2 TOR yeast: 97.6; AGP1 TOR yeast: 96.6; MEP2 TOR yeast: 102.4
